Holding throughout (assay): NCI-60 one-dose screen, 48 h (100 = growth as untreated, 0 = no growth, -100 = all killed)
Conditions in all cases: 10 µM

In assay [1] the test system is RPMI-8226 leukemia.
Assay [2] concerns OVCAR-8 ovarian.
Assay [3] concerns OVCAR-5 ovarian.
Assay [4] deals with OVCAR-4 ovarian.
The subject of assay [5] is IGROV1 ovarian.
In assay [6] the test system is OVCAR-3 ovarian.
Assay [7] deals with HS 578T breast.
Assay [8] deals with NCI/ADR-RES ovarian.
The test system of assay [9] is BT-549 breast.
The subject of assay [10] is MDA-MB-435 melanoma.
Assay [11] deals with SW-620 colon.
The subject of assay [12] is MCF7 breast.
In assay [13] the test system is HCT-116 colon.
Assay [14] has as its system HCC-2998 colon.
For assay [15], the system named is KM12 colon.
The subject of assay [16] is SK-OV-3 ovarian.
Assay [17] has as its system T-47D breast.

About 83,000 compounds went through this panel and 20% of them were active in at least one assay; those are over-represented in the sample as a whole.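 Cells were grown in 96-well plates and exposed to the test compound at a single concentration for 48 hours; results are reported as percent growth, with values below 10 considered active.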 A number with no mark means an inactive call. The source made the active and inactive calls.

Take `O=C1N=NC2=C1c1c3ccccc3c(O)n1CC2`: the growth in assay [1] was 101%; in assay [2], 101%; in [3] it was 103%; in assay [4], 106%; in [5] it was 117%; in assay [6], 127%. Also, the growth in [7] is 147%; in assay [8] it was 105%; in [9], 110%; in assay [10] it was 99.8%; in [11], 106%; in [12], 94.2%. The growth in assay [13] is 93.9%; in [14] it was 101%; in assay [15], 109%.
As for `COc1ccc(Cl)cc1C(=O)Nc1nc2ccc(Cl)cc2s1`, the growth is 80.5% in assay [1]; 88.9% in assay [2]; 124% in assay [3]; 91.9% in assay [16]; 65.9% in assay [5]; 103% in [6]. Further, the growth in [7] was 102%; in assay [8], 102%; in [17], 47.2%; in assay [9], 97.7%; in [10], 97.6%; in assay [11], 101%. Also, the growth in assay [12] is 41.7%; in assay [13], 53.2%; in assay [14] it was 102%; in assay [15], 94.8%.
As for `ClCCOCCn1cnc2c(Cl)nc(Cl)nc21`, the growth in assay [1] is 93.1%; in assay [2], 62.7%; in assay [3] it was 102%; in [16] it was 97.4%; in assay [5] it was 59%; in assay [6], 58.8%. Also, the growth was 12.4% in assay [7]; 101% in assay [8]; 80.9% in assay [17]; 102% in assay [9]; 80.7% in assay [10]; 47.6% in assay [11]. In addition, the growth is 55.9% in assay [12], -13.6% (active) in assay [13], -90.2% (active) in assay [14] and 92.5% in assay [15].
Consider `COc1ccc(-c2csc(NC(=O)CSc3nc(C)c(-c4ccccc4)n3Nc3ccccc3)n2)cc1`, for which the growth in assay [1] is 30.7%; in [2], 31.7%; in assay [3] it was 81.2%; in [16] it was 88.3%; in assay [5], 41.8%; in [6], 56.6%. Also, the growth in assay [7] is 19.8%; in assay [8], 12.1%; in [17], 24.8%; in [9], 63.5%; in [10], 56.1%; in [11], 70.2%. For the same molecule, the growth is 41.7% in assay [12], 36.4% in assay [13], 78.7% in [14] and 41.5% in assay [15].
In the case of `COc1ccc2c(c1)nc(N)c1c3cccnc3cn21`, the growth in assay [1] was 34.3%; in assay [2], 4.95% (active); in assay [16], 9.24% (active); in [5], 17.8%; in assay [6] it was 20.4%; in assay [7], 43.1%. Moreover, the growth is -2.31% (active) in [8]; 62.6% in [17]; 44.3% in [9]; -14.3% (active) in assay [10]; 20.5% in assay [11]; 20.4% in assay [12]. The growth in [13] is 10.8%; in assay [14], 20.2%; in [15], 17.1%.
In the case of `C=C(Cl)[C@@](Cl)(CBr)CC[C@@H](Br)C(C)(C)Cl`, the growth was -59.4% (active) in assay [1]; -46.3% (active) in assay [3]; -37% (active) in [4]; 93.5% in [16]; 29.6% in [5]; -96.2% (active) in assay [6]. Further, the growth in assay [7] was -29% (active); in assay [8] it was -66.6% (active); in [17] it was -58.9% (active); in assay [10] it was -24.2% (active); in assay [12], -51.7% (active); in [13], -94.6% (active). Further, the results for the growth in [14] and in assay [15] were -96.9% (active) and -94.2% (active), respectively.
Consider `O=C1OCC2=C1C(c1cccc(Br)c1)c1cc3c(cc1N2CCO)CCC3` (stereo not drawn), for which the growth in [1] was 19%; in assay [3], 22.4%; in assay [4], 54.6%; in [16] it was 28.8%; in assay [5] it was 20.3%; in [6] it was -62.5% (active). Besides, the growth in assay [7] is 6.91% (active); in assay [8] it was -5.39% (active); in assay [17] it was 71.5%; in assay [9], 15.7%; in [10], -40% (active); in [12], 21.4%. In addition, the growth in assay [13] is 6.12% (active); in [15] it was -47.5% (active).
As to `CN(C)C(=S)N/N=C\C=N/NC(=S)N(C)C`, the growth in [1] was 0.534% (active); in assay [3], 95.2%; in [4] it was -36.5% (active); in assay [16], 49.9%; in assay [5], -59.4% (active); in [6] it was 9.87% (active). Besides, the growth is 74.5% in assay [7]; 51.3% in assay [8]; 15% in [17]; 81% in assay [9]; 67% in assay [10]; 64.1% in assay [11]. For the same molecule, the growth in assay [12] was 12%; in assay [13], 0.438% (active); in assay [14], 80.4%; in assay [15], 81.5%.
`N#Cc1c(C#N)c(SSc2c(C#N)c(C#N)c(N)n2-c2ccccc2)n(-c2ccccc2)c1N`: the growth in [1] was 125%; in assay [3] it was 91.8%; in assay [4], 76.8%; in assay [16] it was 115%; in assay [5], 94.5%; in assay [6], 127%. The growth in assay [7] was 99.6%; in assay [8] it was 101%; in assay [17], 96.5%; in assay [9], 109%; in [10], 114%; in assay [11], 98.7%. Besides, the growth in assay [12] is 104%; in assay [13], 104%; in assay [14], 96.3%; in assay [15] it was 106%.
Regarding `Cc1cc(C)c(NC(=O)c2sc3nc4c(cc3c2N)C(=O)CCC4)c(C)c1`, the growth in assay [1] was 31.8%; in assay [2], 45.6%; in [16] it was 10.4%; in assay [5] it was 35.4%; in assay [6], 13.2%; in assay [7], 17.7%. In addition, the growth is -8.04% (active) in [8]; 40.6% in [17]; 56.7% in assay [9]; -34.4% (active) in assay [10]; 15.6% in assay [11]; 16.8% in assay [12]. In addition, the growth in [13] is 23.1%; in [14], 30.9%; in assay [15], 27.3%.

The values above are taken from PubChem BioAssay (NCI).
